Drawing on paper PMC11006913, this text covers binding signal for eleven sequences.

What all share (assay): PBM; 200 nM protein, PBS
Settings in all cases: dsDNA, one strand shown

The target in test [1] is HOXA7 (Homo sapiens, UniProt P31268 116-202).
The target of test [2] is MSX2 (Homo sapiens, UniProt P35548 130-214, R199I).
Test [3] deals with MSX2 (Homo sapiens, UniProt P35548 130-214).
Test [4] deals with MSX2 (Homo sapiens, UniProt P35548 130-214, F161Y).
Test [5] concerns the target HOXA7 (Homo sapiens, UniProt P31268 116-202, W177C).
Test [6] concerns the target T1, PAX4 (Homo sapiens, UniProt O43316 9-242, R200K).
T1 sequence: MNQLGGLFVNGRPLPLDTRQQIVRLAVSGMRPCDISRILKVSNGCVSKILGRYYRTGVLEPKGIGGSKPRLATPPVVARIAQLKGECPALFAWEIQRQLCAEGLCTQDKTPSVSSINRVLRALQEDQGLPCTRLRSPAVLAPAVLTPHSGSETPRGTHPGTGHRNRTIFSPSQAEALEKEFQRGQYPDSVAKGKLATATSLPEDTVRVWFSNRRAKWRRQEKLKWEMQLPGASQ

Test [7] deals with T2, PAX4 (Homo sapiens, UniProt O43316 9-242).
T2 sequence: T1 sequence with K192R

Test [8] has as its target T3, PAX4 (Homo sapiens, UniProt O43316 9-242, R200Q).
T3 sequence: T1 sequence with K192Q

Test [9] concerns the target T4, PAX4 (Homo sapiens, UniProt O43316 9-242, F177V).
T4 sequence: T1 sequence with F169V, K192R

For test [10], the target named is HOXA2 (Homo sapiens, UniProt O43364 129-215, R185T).
Sequence of HOXA2 (Homo sapiens, UniProt O43364 129-215, R185T) (O43364 129-215 R185T): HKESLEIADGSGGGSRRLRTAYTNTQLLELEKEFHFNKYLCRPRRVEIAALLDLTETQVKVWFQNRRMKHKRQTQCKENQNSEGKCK
In test [11] the target is HOXA2 (Homo sapiens, UniProt O43364 129-215, R185K).
Sequence of HOXA2 (Homo sapiens, UniProt O43364 129-215, R185K) (O43364 129-215 R185K): as the sequence (O43364 129-215 R185T) above, with T57K counted along it
Test [12] concerns the target HOXA2 (Homo sapiens, UniProt O43364 129-215, Y150S).
The target in test [13] is HOXA2 (Homo sapiens, UniProt O43364 129-215).
Sequence of HOXA2 (Homo sapiens, UniProt O43364 129-215) (O43364 129-215): as the sequence (O43364 129-215 R185T) above, with T57R counted along it
Another test deals with PITX2 (Homo sapiens, UniProt Q99697 72-157).
For test [14], the target named is HOXB6 (Homo sapiens, UniProt P17509 132-218, K202E).
Sequence of HOXB6 (Homo sapiens, UniProt P17509 132-218, K202E) (P17509 132-218 K202E): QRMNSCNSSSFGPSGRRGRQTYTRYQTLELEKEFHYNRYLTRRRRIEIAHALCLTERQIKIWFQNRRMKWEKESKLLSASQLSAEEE
In test [15] the target is VAX1 (Homo sapiens, UniProt Q5SQQ9 86-172).
Sequence of VAX1 (Homo sapiens, UniProt Q5SQQ9 86-172) (Q5SQQ9 86-172): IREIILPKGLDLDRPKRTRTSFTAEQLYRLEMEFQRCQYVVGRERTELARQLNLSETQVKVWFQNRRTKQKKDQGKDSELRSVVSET
Test [16] addresses VAX1 (Homo sapiens, UniProt Q5SQQ9 86-172, T142I).
Test [17] concerns the target VAX1 (Homo sapiens, UniProt Q5SQQ9 86-172, K157R).
Test [18] has as its target HOXB6 (Homo sapiens, UniProt P17509 132-218).
Test [19] addresses HOXD13 (Homo sapiens, UniProt P35453 263-343, T313R).
Test [20] concerns the target HOXD13 (Homo sapiens, UniProt P35453 263-343).
The target of test [21] is HOXD13 (Homo sapiens, UniProt P35453 263-343, T313A).
Sequence of HOXD13 (Homo sapiens, UniProt P35453 263-343, T313A) (P35453 263-343 T313A): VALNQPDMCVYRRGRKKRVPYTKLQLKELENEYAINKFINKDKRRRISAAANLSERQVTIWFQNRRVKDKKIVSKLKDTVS
The target of the next test is HOXC9 (Homo sapiens, UniProt P31274 178-260, R222W).
Sequence of HOXC9 (P31274 178-260 R222W): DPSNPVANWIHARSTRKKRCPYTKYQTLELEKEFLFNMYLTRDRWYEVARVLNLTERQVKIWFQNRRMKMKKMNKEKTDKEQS

Changes are numbered by the printed parent chain.

Sequence of MSX2 (Homo sapiens, UniProt P35548 130-214) (P35548 130-214): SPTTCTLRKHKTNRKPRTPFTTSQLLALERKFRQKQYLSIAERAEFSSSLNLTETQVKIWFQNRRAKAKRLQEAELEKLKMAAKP
Sequence of MSX2 (Homo sapiens, UniProt P35548 130-214, F161Y) (P35548 130-214 F161Y): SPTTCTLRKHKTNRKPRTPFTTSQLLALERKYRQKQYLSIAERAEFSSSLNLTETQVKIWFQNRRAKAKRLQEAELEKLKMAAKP
Sequence of HOXA7 (Homo sapiens, UniProt P31268 116-202, W177C) (P31268 116-202 W177C): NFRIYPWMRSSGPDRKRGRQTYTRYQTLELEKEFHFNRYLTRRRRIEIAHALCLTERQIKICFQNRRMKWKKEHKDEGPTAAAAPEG
Sequence of MSX2 (Homo sapiens, UniProt P35548 130-214, R199I) (P35548 130-214 R199I): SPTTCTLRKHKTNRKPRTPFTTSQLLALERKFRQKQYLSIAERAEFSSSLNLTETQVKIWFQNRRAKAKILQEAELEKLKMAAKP
Sequence of HOXA7 (Homo sapiens, UniProt P31268 116-202) (P31268 116-202): as the sequence (P31268 116-202 W177C) above, with C62W counted along it
Sequence of HOXB6 (Homo sapiens, UniProt P17509 132-218) (P17509 132-218): as the sequence (P17509 132-218 K202E) above, with E71K counted along it
Sequence of HOXD13 (Homo sapiens, UniProt P35453 263-343) (P35453 263-343): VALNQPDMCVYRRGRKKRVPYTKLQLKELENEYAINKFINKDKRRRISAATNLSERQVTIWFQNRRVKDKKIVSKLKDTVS
Sequence of VAX1 (Homo sapiens, UniProt Q5SQQ9 86-172, K157R) (Q5SQQ9 86-172 K157R): as the sequence (Q5SQQ9 86-172) above, with K72R counted along it
Sequence of HOXD13 (Homo sapiens, UniProt P35453 263-343, T313R) (P35453 263-343 T313R): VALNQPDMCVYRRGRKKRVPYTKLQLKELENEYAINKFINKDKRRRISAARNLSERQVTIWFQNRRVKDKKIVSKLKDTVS
Sequence of HOXA2 (Homo sapiens, UniProt O43364 129-215, Y150S) (O43364 129-215 Y150S): as the sequence (O43364 129-215 R185T) above, with Y22S, T57R counted along it
Sequence of VAX1 (Homo sapiens, UniProt Q5SQQ9 86-172, T142I) (Q5SQQ9 86-172 T142I): as the sequence (Q5SQQ9 86-172) above, with T57I counted along it

As to CGGTGTCC, the binding signal was 8.41 upbm affinity estimate (log intensity, higher = more binding, comparable within an allelic series) with HOXA7 [1]; 9.36 upbm affinity estimate (log intensity, higher = more binding, comparable within an allelic series) with MSX2 [2]; 9.29 upbm affinity estimate (log intensity, higher = more binding, comparable within an allelic series) with MSX2 [3]; 9.3 upbm affinity estimate (log intensity, higher = more binding, comparable within an allelic series) with MSX2 [4]; 8.4 upbm affinity estimate (log intensity, higher = more binding, comparable within an allelic series) with HOXA7 [5].

For GATTACAC, the binding signal was 9.6 upbm affinity estimate (log intensity, higher = more binding, comparable within an allelic series) with HOXA7 [1]; 10.9 upbm affinity estimate (log intensity, higher = more binding, comparable within an allelic series) with PAX4 [6]; 11.2 upbm affinity estimate (log intensity, higher = more binding, comparable within an allelic series) with PAX4 [7]; 11 upbm affinity estimate (log intensity, higher = more binding, comparable within an allelic series) with PAX4 [8]; 10.3 upbm affinity estimate (log intensity, higher = more binding, comparable within an allelic series) with PAX4 [9]; 8.73 upbm affinity estimate (log intensity, higher = more binding, comparable within an allelic series) with HOXA7 [5].

In the case of TAGTTTAA, the binding signal is 9.76 upbm affinity estimate (log intensity, higher = more binding, comparable within an allelic series) with HOXA7 [1] and 8.8 upbm affinity estimate (log intensity, higher = more binding, comparable within an allelic series) in the test with HOXA7 [5].

Consider GACCCTGC, for which the binding signal with HOXA7 [1] was 8.54 upbm affinity estimate (log intensity, higher = more binding, comparable within an allelic series); with HOXA2 [10], 7.03 upbm affinity estimate (log intensity, higher = more binding, comparable within an allelic series); with MSX2 [2], 9.48 upbm affinity estimate (log intensity, higher = more binding, comparable within an allelic series); with HOXA2 [11] it was 10.3 upbm affinity estimate (log intensity, higher = more binding, comparable within an allelic series); in the test with MSX2 [3], 9.31 upbm affinity estimate (log intensity, higher = more binding, comparable within an allelic series); with MSX2 [4], 9.36 upbm affinity estimate (log intensity, higher = more binding, comparable within an allelic series). Further, the binding signal with HOXA2 [12] was 10.5 upbm affinity estimate (log intensity, higher = more binding, comparable within an allelic series); with HOXA7 [5], 8.43 upbm affinity estimate (log intensity, higher = more binding, comparable within an allelic series); in the test with HOXA2 [13], 6.79 upbm affinity estimate (log intensity, higher = more binding, comparable within an allelic series).

In the case of AGGGCATG, the binding signal was 8.51 upbm affinity estimate (log intensity, higher = more binding, comparable within an allelic series) in the test with HOXA7 [1]; 7.96 upbm affinity estimate (log intensity, higher = more binding, comparable within an allelic series) with PITX2; 8.49 upbm affinity estimate (log intensity, higher = more binding, comparable within an allelic series) with HOXA7 [5].

With GAGGGACC, the binding signal with HOXA7 [1] is 8.55 upbm affinity estimate (log intensity, higher = more binding, comparable within an allelic series); with MSX2 [2], 9.48 upbm affinity estimate (log intensity, higher = more binding, comparable within an allelic series); with MSX2 [3] it was 9.7 upbm affinity estimate (log intensity, higher = more binding, comparable within an allelic series); with MSX2 [4], 9.64 upbm affinity estimate (log intensity, higher = more binding, comparable within an allelic series); in the test with HOXA7 [5], 8.33 upbm affinity estimate (log intensity, higher = more binding, comparable within an allelic series).

On to CTCAGCTC, for which the binding signal was 8.44 upbm affinity estimate (log intensity, higher = more binding, comparable within an allelic series) with HOXA7 [1] and 8.39 upbm affinity estimate (log intensity, higher = more binding, comparable within an allelic series) in the test with HOXA7 [5].

Regarding CATTATTA, the binding signal is 11.1 upbm affinity estimate (log intensity, higher = more binding, comparable within an allelic series) with HOXA7 [1]; 10 upbm affinity estimate (log intensity, higher = more binding, comparable within an allelic series) with HOXB6 [14]; 8.89 upbm affinity estimate (log intensity, higher = more binding, comparable within an allelic series) with HOXA7 [5].

In the case of CGTCCACC, the binding signal with HOXA7 [1] is 8.57 upbm affinity estimate (log intensity, higher = more binding, comparable within an allelic series); with HOXA7 [5], 8.48 upbm affinity estimate (log intensity, higher = more binding, comparable within an allelic series).

With AATTACCC, the binding signal with HOXA7 [1] was 11.4 upbm affinity estimate (log intensity, higher = more binding, comparable within an allelic series); with HOXB6 [14] it was 9.85 upbm affinity estimate (log intensity, higher = more binding, comparable within an allelic series); with VAX1 [15], 12.7 upbm affinity estimate (log intensity, higher = more binding, comparable within an allelic series); in the test with MSX2 [4], 13 upbm affinity estimate (log intensity, higher = more binding, comparable within an allelic series); with VAX1 [16], 12.5 upbm affinity estimate (log intensity, higher = more binding, comparable within an allelic series); with HOXA7 [5], 8.89 upbm affinity estimate (log intensity, higher = more binding, comparable within an allelic series). Moreover, the binding signal was 12.6 upbm affinity estimate (log intensity, higher = more binding, comparable within an allelic series) with VAX1 [17] and 11.7 upbm affinity estimate (log intensity, higher = more binding, comparable within an allelic series) in the test with HOXB6 [18].

On to TATAAAAA, for which the binding signal in the test with HOXA7 [1] was 9.87 upbm affinity estimate (log intensity, higher = more binding, comparable within an allelic series); with HOXD13 [19] it was 10.9 upbm affinity estimate (log intensity, higher = more binding, comparable within an allelic series); with HOXD13 [20] it was 11.8 upbm affinity estimate (log intensity, higher = more binding, comparable within an allelic series); with HOXD13 [21] it was 11.6 upbm affinity estimate (log intensity, higher = more binding, comparable within an allelic series); in the test with HOXC9 it was 11.1 upbm affinity estimate (log intensity, higher = more binding, comparable within an allelic series); in the test with HOXA7 [5] it was 8.84 upbm affinity estimate (log intensity, higher = more binding, comparable within an allelic series).
